Screening results: PubChem BioAssay, National Center for Advancing Translational Sciences (NCATS)
Shown are actives, neighbours in structure and some others; about 0.87% of the full set was active somewhere.
EPAC2 antag = qHTS for Antagonist of cAMP-regulated guanine nucleotide exchange factor 2 (EPAC2): primary screen; Rap guanine nucleotide exchange factor 4 (Homo sapiens), Q8WZA2; hit rate 0.18% among 360,000; Potency, µM (top dose mostly 114 µM), for inactives: at the highest dose activity, negative = inhibition, most hits filed as inhibitors; EPAC2 GEF exchange of Rap1B-BODIPY-GDP, fluorescence; also: potency is read from the fitted curve at half-maximal effect; % is scaled to controls: 0 for no effect and ±100 for the full control effect; nearly all actives have a fitted effect of over 45% in size
Target sequence (Q8WZA2 whole entry, looked up): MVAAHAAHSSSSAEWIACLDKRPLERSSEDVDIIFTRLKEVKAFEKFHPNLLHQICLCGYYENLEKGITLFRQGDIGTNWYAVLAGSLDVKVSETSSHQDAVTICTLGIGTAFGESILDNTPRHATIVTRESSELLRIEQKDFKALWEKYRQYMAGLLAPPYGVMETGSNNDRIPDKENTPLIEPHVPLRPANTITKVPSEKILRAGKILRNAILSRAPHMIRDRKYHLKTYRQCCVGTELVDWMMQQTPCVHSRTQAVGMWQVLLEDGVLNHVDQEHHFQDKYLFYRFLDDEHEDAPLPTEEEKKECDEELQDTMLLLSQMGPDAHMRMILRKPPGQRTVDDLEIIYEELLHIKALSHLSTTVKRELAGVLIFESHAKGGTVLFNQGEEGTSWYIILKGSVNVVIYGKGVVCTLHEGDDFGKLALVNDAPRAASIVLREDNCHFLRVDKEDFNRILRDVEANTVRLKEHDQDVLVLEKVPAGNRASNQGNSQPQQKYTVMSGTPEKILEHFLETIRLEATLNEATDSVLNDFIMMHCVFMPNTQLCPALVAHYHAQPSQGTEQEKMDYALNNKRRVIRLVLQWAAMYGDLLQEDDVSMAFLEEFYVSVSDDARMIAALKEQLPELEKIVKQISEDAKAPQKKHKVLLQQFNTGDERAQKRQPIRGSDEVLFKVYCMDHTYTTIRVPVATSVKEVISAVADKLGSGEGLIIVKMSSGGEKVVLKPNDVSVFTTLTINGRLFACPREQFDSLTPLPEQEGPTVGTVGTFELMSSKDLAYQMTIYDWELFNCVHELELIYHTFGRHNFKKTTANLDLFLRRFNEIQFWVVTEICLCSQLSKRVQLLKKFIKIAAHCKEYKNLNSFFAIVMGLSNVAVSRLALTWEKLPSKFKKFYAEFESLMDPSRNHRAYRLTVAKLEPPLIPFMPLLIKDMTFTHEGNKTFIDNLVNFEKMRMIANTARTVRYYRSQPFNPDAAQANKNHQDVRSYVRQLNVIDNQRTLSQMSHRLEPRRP
EPAC1 ag = qHTS for Agonist of cAMP-regulated guanine nucleotide exchange factor 3 (EPAC1): primary screen. Potency, µM (highest dose often 154 µM), for inactives: at the highest dose activation, actives largely listed as activators. EPAC1 agonist qHTS, biochemical assay; response scale: 100% = response to 6.5 mM cAMP. hit rate 0.073% among 360,000. Rap guanine nucleotide exchange factor 3 (Homo sapiens), O95398. AID 720707, 2013; also: potency is read from the fitted curve at half-maximal effect; nearly all actives have a fitted effect of over 60% in size
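Normalized to 6.5 mM cAMP, activity reflects EPAC1-catalysed release of BODIPY-GDP from Rap1B, followed kinetically over 30 min at 480 nm excitation, 540 nm emission. Reaction contained 100 nM EPAC1, 250 nM Rap1B-BODIPY-GDP, 50 uM GDP.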
EPAC1 antagonist = qHTS for Antagonist of cAMP-regulated guanine nucleotide exchange factor 3 (EPAC1): primary screen | Rap guanine nucleotide exchange factor 3 (Homo sapiens), O95398 | hit rate 0.14% among 360,000 | Potency, µM (series often up to 115 µM), without a hit: at the top dose activity change, negative = inhibition, usual class: inhibitors | EPAC1 GEF assay, Rap1b-BODIPY-GDP exchange fluorescence;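 also: potency is read from the fitted curve at half-maximal effect; plate controls were vehicle for no effect and positive control for full effect; nearly all actives have a fitted effect of over 50% in size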
Coupling enz = qHTS Assay for Inhibitors of Fructose-1,6-bisphosphate Aldolase from Giardia Lamblia: Coupling assay counterscreen; coupling enzyme system counterscreen, AmpLite Red fluorescence; activity change, negative = inhibition, % at 58.2 µM, hits read low; hit rate 0.67% among 290,000; AID 2472, 2010; in the data active = activity change below about -30%; also: % is scaled to controls: 0 for no effect and ±100 for the full control effect
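Counterscreen of the coupled detection system alone, without aldolase: glyceraldehyde-3-phosphate coupling enzymes plus AmpLite Red readout. Compounds at 57.5 uM final, 10 min RT preincubation, 20 min RT reaction, fluorescence 525/598 nm.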
EPAC2 agonist = qHTS for Agonist of cAMP-regulated guanine nucleotide exchange factor 4 (EPAC2): primary screen. Potency, µM (titrated, usually from 154 µM), for the others: at the top dose activation, hits mostly activators. hit rate 0.079% among 360,000. EPAC2 activation, biochemical qHTS; response scale: 100% = 6.5 mM cAMP response; also: potency is read from the fitted curve at half-maximal effect; nearly all actives have a fitted effect of over 50% in size
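qHTS, titration series. 100 nM EPAC2 / 250 nM Rap1B-BODIPY-GDP / 50 uM GDP; RT; ex 480/em 540 nm, 5-min reads to 30 min. Norm. to 6.5 mM cAMP = activation.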
USP1 inh = Inhibitors of USP1/UAF1: Primary Screen; recombinant USP1/UAF1, Ub-Rhodamine cleavage fluorescence; Potency, µM (doses to about 57.1 µM), without a hit: at the top dose activity change, negative = inhibition, usual class: inhibitors; hit rate 0.23% among 390,000; also: potency is read from the fitted curve at half-maximal effect; % is scaled to controls: 0 for no effect and ±100 for the full control effect; nearly all actives have a fitted effect of over 60% in size
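USP1/UAF1 complex (1 nM) preincubated 15 min at room temperature with compound, then Ub-Rho substrate (150 nM final) added. Kinetic fluorescence at 480/540 nm over 6 reads at 60 s intervals; 50 mM HEPES pH 7.8, 0.5 mM EDTA, 0.1 mg/ml BSA, 1 mM TCEP, 0.01% Tween-20.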
* = called active by the depositor; [ ] = dose if it differs, or a comment. Unless noted, calls follow the shape of the dose curve; as a rule, active = well fitted curve in the direction sought with a large enough effect; inconclusive = small, poorly fitted or top-dose-only effect, or another doubt; inactive = no such curve, though single readings can be large; an effect the other way counts as inactive or inconclusive.

`CC1(C(=O)NS(=O)(=O)c2cccc(F)c2)CCN1C(=O)C1(c2ccc(Cl)cc2)CCC1` (stereo not given) gave EPAC2 antag inconclusive, EPAC1 ag -4%, EPAC1 antagonist -19% and EPAC2 agonist 3%.
COc1c(C)cccc1C(=O)Nc1ccc(N2CCOCC2)c(Cl)c1 was read as EPAC2 antag -5%, EPAC1 ag 20%, EPAC1 antagonist -25%, Coupling enz -35*, EPAC2 agonist 15% and USP1 inh -14%.
COc1cccc2c1C(=O)c1c(O)c3c(c(O)c1C2=O)C[C@](O)(C(C)=O)C[C@H]3O[C@@H]1C[C@@H](N)[C@@H](O)[C@@H](C)O1 was read as EPAC2 antag 53%, EPAC1 ag 5%, EPAC1 antagonist 41%, EPAC2 agonist 0% and USP1 inh 13µM*.
Screening Cc1c(C)c2ccc(OCC(=O)NCCN3CCOCC3)c(C)c2oc1=O returned EPAC2 antag -1%, EPAC1 ag 7%, EPAC1 antagonist -29%, Coupling enz 3, EPAC2 agonist 3% and USP1 inh -10%.
`CCOC(=O)c1cnc(-c2cccc(OC)c2)[nH]c1=O` gave EPAC2 antag -2%, EPAC1 ag 12%, EPAC1 antagonist -11%, Coupling enz -33*, EPAC2 agonist 10% and USP1 inh 0%.
`CCOc1ccc(NC(=O)C(=O)c2cc(C)n(-c3cc(C)cc(C)c3)c2C)cc1` gave USP1 inh -6%.
Oc1ccc(/C=C/c2ccc3ccccc3n2)cc1 was read as EPAC2 antag -4%, EPAC1 ag -9%, EPAC1 antagonist -10%, Coupling enz -6, EPAC2 agonist 11% and USP1 inh -20%.
Screening Cc1c(C)c(C)c(S(=O)(=O)NCCc2ccncc2)c(C)c1C returned EPAC2 antag 0%, EPAC1 ag 4%, EPAC1 antagonist -10%, Coupling enz 5, EPAC2 agonist -2% and USP1 inh -15%.
COc1ccc(S(=O)(=O)NC(CCSC)C(=O)NC2CCCCC2)cc1 (stereo not given) was read as EPAC2 antag 2%, EPAC1 ag -47%, EPAC1 antagonist 50µM*, Coupling enz -3, EPAC2 agonist 0% and USP1 inh -12%.
Screening CCOC(=O)c1sc(/N=C/c2c(O)ccc3ccccc23)cc1C returned EPAC2 antag 3%, EPAC1 ag 2%, EPAC1 antagonist -10%, Coupling enz -34*, EPAC2 agonist -97% and USP1 inh -17%.
O=C(C1=C(c2ccccc2)C(=O)c2ccccc2C1=O)c1ccccc1 was read as EPAC2 antag -20%, EPAC1 ag 6%, EPAC1 antagonist -25%, Coupling enz -62*, EPAC2 agonist 17% and USP1 inh inconclusive.
For CC(=O)N(Cc1cccnc1)c1nc2c(C)c(C)ccc2s1 the results were USP1 inh -21%.
COc1ccc(CNc2nc(-c3ccc(N(C)C)cc3)nc3ccccc23)c(OC)c1 was read as Coupling enz -37*.
`CCN(CC)CCNC(=O)c1ccc2c(c1NCCO)C(=O)c1ccccc1C2=O` gave EPAC2 antag -18%, EPAC1 ag 0%, EPAC1 antagonist -3%, Coupling enz -31*, EPAC2 agonist 4% and USP1 inh -17%.
`CC1(C)Cc2c(ccc3ccccc23)C2=C(C(=O)N3CCCC3)C(=O)C(=O)N21` gave EPAC2 antag 1%, EPAC1 ag -2%, EPAC1 antagonist inconclusive, Coupling enz -45*, EPAC2 agonist -5% and USP1 inh -18%.
For Oc1ccc(/C=N/N2CCCCC2)c(O)c1O the results were EPAC2 antag 4%, EPAC1 ag 1%, EPAC1 antagonist -27%, Coupling enz -53*, EPAC2 agonist 3% and USP1 inh inconclusive.
Screening COCCN(CCOC)Cc1c(O)ccc2c1O/C(=C\c1ccco1)C2=O returned EPAC2 antag 64%, EPAC1 ag -32%, EPAC1 antagonist 174%, Coupling enz -5, EPAC2 agonist -36% and USP1 inh -18%.
For CCOC(=O)c1c(NC(=O)/C=C/c2ccc3c(c2)OCO3)sc(C)c1CC the results were EPAC2 antag 11%, EPAC1 ag -13%, EPAC1 antagonist -1%, Coupling enz 0, EPAC2 agonist 6.3µM* and USP1 inh -11%.
Screening COc1ccc(CNC(=O)Nc2nnc([C@H]3C[C@H](O)[C@@H](CO)O3)s2)cc1 returned EPAC2 antag -4%, EPAC1 ag -13%, EPAC1 antagonist -8% and EPAC2 agonist 8%.
Screening CC12CC3OS(=O)OC3CC3C4C(C(OCc5ccccc5)C31)C42 (stereo not given) returned Coupling enz 2.
Screening COc1cccc(C2CC(c3cccs3)=NN2C(=O)c2ccco2)c1O (stereo not given) returned EPAC2 antag 35µM*, EPAC1 ag -12%, EPAC1 antagonist -28%, Coupling enz -5, EPAC2 agonist 5% and USP1 inh -20%.
Screening Cc1cc(C)c(S(=O)(=O)/N=C2/C=C(SCC(=O)O)C(=O)c3ccccc32)cc1C returned EPAC2 antag -15%, EPAC1 ag 20%, EPAC1 antagonist inconclusive, Coupling enz -46*, EPAC2 agonist 9% and USP1 inh 25µM*.
Screening COCCNC(=S)Nc1ccc2nsnc2c1 returned EPAC2 antag -1%, EPAC1 ag 1%, EPAC1 antagonist -13%, Coupling enz -43*, EPAC2 agonist -5% and USP1 inh -12%.
For Cc1ccc(NC(=O)NC2(C(=O)NCc3ccco3)CCCCC2)cc1 the results were EPAC2 antag -4%, EPAC1 ag 4%, EPAC1 antagonist -4%, Coupling enz -4, EPAC2 agonist 0% and USP1 inh -13%.
